Screening data as filed in PubChem BioAssay.
Shown is part of a subset that was picked to be rich in hits.
NS1 function inh: influenza NS1 inhibition | Potency, µM (top dose mostly 46.1 µM), inactives show top-dose activity, positive = more growth | actives 0.4% (n = 270,000); calls by dose curve; also: potency is read from the fitted curve at half-maximal effect; actives are rising curves; nearly all actives have a fitted effect of over 50% in size
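A cell-based growth assay was used: compounds that relieve NS1-induced slow growth of budding yeast raise OD600. Assay medium was yeast nitrogen base with ammonium sulphate and -URA supplement, pH 6.0, with 2% galactose.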
CHX counter: affects cycloheximide protein synthesis inhibition readout, counter-screen; actives 12% (n = 300,000); max response, %; AID 2314; cell reporter, cycloheximide protein synthesis inhibition counterscreen; in the data active = max response mostly above about 13%, no sharp cut-off; inactive = mostly below about 14%; also: read at 38.3 µM for the half of the compounds with a filed dose; 0% is about no effect
Tb PYK inh: blocks Trypanosoma brucei pyruvate kinase; TbPYK enzyme, Kinase-Glo Plus ATP luminescence, 45 min; Potency, µM (top dose mostly 76.8 µM), inactives show at the top dose activity, negative = inhibition, usual class: inhibitors; AID 624173; Q57TT1; actives 0.12% (n = 410,000); also: potency is read from the fitted curve at half-maximal effect; % is scaled to controls: 0 for no effect and ±100 for the full control effect; nearly all actives have a fitted effect of over 50% in size
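Activity of T. brucei pyruvate kinase was followed by Kinase-Glo Plus luminescence after the enzyme reacted 45 min at room temperature with 130 uM ADP (final) and substrate. Test compounds were added before ADP at multiple concentrations.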
SARS PLP yeast: blocks SARS-CoV papain-like protease in a yeast assay; AID 485353; S. cerevisiae expressing SARS-CoV PLpro, growth rescue; Potency, µM (highest dose often 32.9 µM), for inactives: at the top dose activity, positive = growth rescue, actives largely listed as activators; actives 0.19% (n = 330,000); calls by dose curve; also: potency is read from the fitted curve at half-maximal effect; 0% is about no effect; nearly all actives have a fitted effect of over 55% in size
Shiga inhibitor: blocks Shiga toxin action in Vero cells; Vero cells, Shiga toxin protein synthesis inhibition reporter; inhibition, % at 38.7 µM; actives 9.2% (n = 290,000); in the data active = inhibition mostly above about 28%, no sharp cut-off; inactive = mostly below about 43%; also: 0% is about no effect
LmPK inh: blocks Leishmania mexicana pyruvate kinase activity | purified LmPK, Kinase-Glo ATP luminescence, 1 h | Potency, µM (series often up to 57.5 µM), inactives show at the top dose activity change, negative = inhibition, hits mostly inhibitors | actives 0.37% (n = 290,000) | AID 1721; also: potency is read from the fitted curve at half-maximal effect; % is scaled to controls: 0 for no effect and ±100 for the full control effect
Target sequence (Q27686 whole entry, looked up): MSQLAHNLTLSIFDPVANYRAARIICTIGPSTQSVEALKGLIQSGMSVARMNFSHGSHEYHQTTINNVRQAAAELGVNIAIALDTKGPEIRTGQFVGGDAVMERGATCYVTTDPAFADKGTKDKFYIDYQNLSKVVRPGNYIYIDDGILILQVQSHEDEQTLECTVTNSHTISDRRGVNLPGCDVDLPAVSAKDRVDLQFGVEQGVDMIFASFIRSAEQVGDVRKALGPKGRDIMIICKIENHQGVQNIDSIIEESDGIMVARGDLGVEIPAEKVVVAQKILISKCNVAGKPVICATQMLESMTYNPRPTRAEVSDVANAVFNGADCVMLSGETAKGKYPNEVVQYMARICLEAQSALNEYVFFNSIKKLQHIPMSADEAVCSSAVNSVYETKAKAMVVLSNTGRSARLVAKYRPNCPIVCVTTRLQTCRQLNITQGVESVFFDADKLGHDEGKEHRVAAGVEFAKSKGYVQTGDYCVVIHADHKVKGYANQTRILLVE
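qHTS format; LmPK 0.1 nM; substrates PEP 0.5 mM and ADP 0.1 mM. One-hour room-temperature incubation, then coupled luciferase luminescence; 0.5 nM enzyme wells mark activation.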
* = called active by the depositor; ? = inconclusive; . = not tested or not shown; + = active, no number. Unless noted, calls follow the shape of the dose curve; as a rule, active = well fitted curve in the direction sought with a large enough effect; inconclusive = small, poorly fitted or top-dose-only effect, or another doubt; inactive = no such curve, though single readings can be large; an effect the other way counts as inactive or inconclusive.

SMILES	NS1 function inh	CHX counter	Tb PYK inh	SARS PLP yeast	Shiga inhibitor	LmPK inh
O=C(Cn1nc(-c2ccc(Cl)cc2)c2ccccc2c1=O)NN1CCOCC1	0%	1	-2%	-1%	8	0%
N#CCCS(=O)(=O)c1nnnn1-c1ccccc1	-242%	19*	.	-32%	6	-3%
COc1ccccc1NC(=O)COC(=O)/C=C/c1ccc2c(c1)OCO2	.	52*	1%	0%	84*	6%
CCc1ccccc1N(C)C(=O)c1ccc2c(=O)n3c(nc2c1)CCCCC3	.	.	-5%	.	.	.
O=C(CSC(=S)N1CCSCC1)c1ccccc1	.	27*	-1%	3%	93*	-16%
COc1cccc(NC(=O)c2cc(=O)c3ccccc3o2)c1	-27%	19*	-7%	-8%	47*	2%
Cc1nc2sc(-c3ccccc3)cc2c(=O)n1N	-10%	44*	?	0%	56*	7.1µM*
CCc1ccc(S(=O)(=O)Nc2ccc3c(c2)sc(=O)n3C)cc1	.	.	1%	.	.	.
Cc1ccc(Nc2nc(N)nc(CSCCO)n2)cc1	2%	31*	1%	1%	60*	-7%
CCOC(=O)CN1C(=O)/C(=C/c2c(F)cccc2Cl)Oc2ccccc21	-10%	19*	13%	-11%	19*	2%
COc1ccc(NC(=O)N2CCCCC2)cc1	12%	26*	-1%	-6%	29	-8%
O=C(c1cc(-c2ccccc2O)on1)N1CCCCC1	.	.	1%	.	.	.
Cc1ccc(NS(=O)(=O)Cc2ccccc2)nc1	2%	25*	0%	0%	56*	-10%
O=C(c1cc(-c2ccc3c(c2)OCO3)on1)N1CCCCC1	-8%	25*	-4%	-8%	55*	-21%
COc1cccc(C2=Nn3c(nnc3-c3cc(OC)cc(OC)c3)SC2)c1	.	-3	.	.	-3	.
CCCOc1ccc(C(=O)Nc2ccc(Cl)cn2)cc1	-15%	30*	-4%	-19%	77*	?
Nc1c2c(nc3ccccc13)CCCC2O (centres undefined)	1%	.	-2%	.	.	.
Cc1ccc(CNC(=O)c2ccc3c(c2)nc(C)n3-c2cccc(F)c2)cc1	.	.	1%	.	.	.
Cc1cccc(CSc2nc3ccncc3n2CC(=O)Nc2ccc(C)c(C)c2)c1	25%	27*	.	-1%	29	0%
O=C(Nc1nc2cc3c(cc2s1)OCO3)c1ccc(N2C(=O)CCC2=O)cc1	-2%	0	1%	-1%	19	0%
CN(C)c1oc(-c2ccc(COc3ccccc3)o2)nc1C#N	.	.	-9%	.	.	.
CCOC(=O)C(CCSC)Nc1nc(Cl)nc(Nc2ccc(Cl)cc2)n1 (centres undefined)	.	.	0%	.	.	.
Cc1ccc(/C=C(\C#N)C(=O)Nc2ccccn2)o1	-12%	28*	-8%	-3%	58	?
CCOc1ccc(NC(=O)CN(C)C(=O)CCNC(=O)c2ccco2)cc1OCC	.	.	0%	8%	.	.
CC1CC1C(=O)Nc1nc(-c2ccc(Cl)s2)cs1 (centres undefined)	.	38*	-1%	0%	131*	1%
SMILES	NS1 function inh	CHX counter	Tb PYK inh	SARS PLP yeast	Shiga inhibitor	LmPK inh
C=CCC1(CC=C)CCCN1C(=O)c1cc(COc2cccc(OC)c2)on1	-14%	-2	-10%	-4%	26	6%
COc1ccc(C(=O)Nc2ccc(/C(C)=N/NC(=O)c3ccccc3O)cc2)cc1OC	2%	37*	0%	0%	44*	0%
CN(C(=O)c1ccco1)c1nc2c(s1)CCCC2	-73%	31*	-18%	-16%	42*	25µM*
Cc1ccc(NC(=O)OCc2cccs2)cc1	-14%	22*	.	-17%	81*	-5%
O=C(N/N=C/c1c(O)n(Cc2ccc(F)cc2)c(=S)[nH]c1=O)c1ccncc1	-4%	8	-6%	3%	3	5%
Cc1ccc(CNC(=O)Nc2ccccc2)cc1	-79%	33*	-6%	-5%	123*	1%
CC(=O)c1ccc(S(=O)(=O)Nc2cccc(-c3ccc(N4CCCCCC4)nn3)c2)cc1	.	.	0%	.	.	.
CC(=O)c1c(C)[nH]c(C(=O)Nc2cccc(C)n2)c1C	-12%	30*	-2%	-2%	59*	-17%
Cc1ccc(O)c(-n2nc3ccccc3n2)c1	-1%	44*	-12%	0%	90*	?
CN(Cc1ccccc1)C(=O)c1ccc(NC(=O)Cc2ccc(NC(=O)C3CCN(C(=O)C4CCCC4)CC3)cc2)cc1	.	.	-2%	.	.	.
O=C(NCC(=O)N1CCOCC1)c1ccc(Br)o1	.	.	1%	3%	.	.
CCCN(CCC)Cc1cc(=O)oc2ccc3ccccc3c12	.	.	-4%	.	.	.
CC1(C(=O)Nc2ccccc2)Cc2c(-c3cccc(C(F)(F)F)c3)ccnc2O1 (centres undefined)	.	.	4%	.	.	.
Cn1c(=O)c2c(c3ccccc31)OC(=O)CC2c1ccccc1 (centres undefined)	.	.	6%	.	.	.
CCOc1ccc(C2C=C(c3ccc(C)cc3)Nc3nnnn32)cc1 (centres undefined)	-8%	-5	-7%	-4%	-10	10%
COc1cccc(C(=O)/C=C2\Sc3ccccc3N2C)c1	.	31*	2%	-3%	84*	?
O=C(CSc1nc2ccccc2[nH]1)c1ccco1	-12%	28*	-5%	0%	106*	-13%
CCn1cc(S(=O)(=O)c2cccc(C)c2)c(=O)c2cc(F)c(N3CCCCC3C)cc21 (centres undefined)	.	.	3%	.	.	.
O=C(CSc1nc2ccccc2o1)Nc1nncs1	-8%	11	10%	-11%	13	-2%
Cc1cc(C)c(NC(=O)CNC(=O)c2ccc3ncsc3c2)c(C)c1	.	.	-20%	2%	.	.
COC(=O)c1nc(N)sc1-c1ccc(OC)cc1	2%	-1	0%	-6%	3	-5%
COc1ccccc1-n1ncc2c(=O)[nH]c(SCC(=O)Nc3ccc(Cl)cc3)nc21	.	.	2%	.	.	.
CC(C)(C)c1cc(OC(=O)c2ccccc2F)ccc1O	-6%	11	-1%	-3%	33*	0%
Cc1nc(C(=O)NNC(=O)c2cccc(Cl)c2)c(C(F)(F)F)o1	1%	-1	0%	-1%	-3	2%
CCOC(=O)CC(=O)CSc1nc2ccsc2c(=O)n1Cc1ccccc1	.	.	0%	.	.	.
COc1cccc(NC(=O)NC2(C(F)(F)F)Oc3ccccc3O2)c1	0%	45*	-4%	-4%	66*	1%
COc1cc(O)oc1C=Nc1ccc(C(=O)O)cc1	.	-3	?	-5%	3	25µM*
Cc1ccc(-n2c(O)c(/C=C3/C(c4ccccc4)=Nc4ccccc43)c(=O)[nH]c2=O)cc1	-26%	29*	-16%	-66%	63*	-4%
